Only some compounds are listed: those with a hit (about 7.9% of all), similar ones and a draw of the others.
HT1080-NT tox = kills 2HG-producing HT-1080-NT fibrosarcoma cells. Potency, µM (titrated, usually from 46.1 µM), hits mostly cytotoxic. AID 686970. 1.6% of 360,000 active. HT-1080-NT fibrosarcoma viability, CellTiter-Glo ATP luminescence, 48 h;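 note: NT is the 2HG producing partner of a matched IDH1 knockdown line; nearly all actives have a fitted effect of over 55% in size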
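Compounds were tested in concentration-response format on HT-1080-NT cells for 48 hours at 37 degrees C. Cell viability came from CellTiter-Glo luminescence; curves were classified by r2, response magnitude and activity.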
MCF10A rereplic = DNA re-replication induction in MCF 10a cells. MCF 10A DNA re-replication, Hoechst nuclear intensity, 48 h. Potency, µM (top dose mostly 46.1 µM), actives largely listed as activators. 2.9% of 350,000 active. AID 624296; note: nearly all actives have a fitted effect of over 50% in size
SW480 rerep = inducers of DNA re-replication in SW480 colon cancer cells. 1.8% of 340,000 active. Potency, µM (highest dose often 46.1 µM), hits mostly activators. SW480 DNA re-replication, Hoechst DNA content imaging, 48 h. AID 624297; note: nearly all actives have a fitted effect of over 55% in size
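DNA re-replication was detected as more nuclei of elevated Hoechst intensity after 48 hr exposure to compound (23 nL pinned per well of 250 cells).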
KB-V1 cytotox = kills drug-selected multidrug resistant KB-V1 cells; Potency, µM (titrated, usually from 46.1 µM), hits mostly cytotoxic; 3.4% of 400,000 active; KB-V1 MDR cells viability, CellTiter-Glo, 72 h; note: nearly all actives have a fitted effect of over 60% in size
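Following 72 h at 37 degrees C with compound, KB-V1 cell viability was read by CellTiter-Glo luminescence, medium being phenol-red-free DMEM plus 10% FBS; concentration-response parameters came from normalized, curve-fitted qHTS data.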
KB-3-1 tox = KB-3-1 parental cell cytotoxicity; KB-3-1 viability, CellTiter-Glo ATP luminescence, 72 h; Potency, µM (doses to about 46.1 µM), usual class: cytotoxic; 1.4% of 400,000 active; note: nearly all actives have a fitted effect of over 60% in size
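Here the drug-naive KB-3-1 line serves as comparator for MDR sub-line selectivity; cells received compound titrations, 72 h at 37 °C, then CellTiter-Glo readout.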
HT1080 IDH1KD tx = HT-1080 IDH1 knockdown cell toxicity (counter line). AID 686971. HT-1080 IDH1 knockdown viability, ATP luminescence, 48 h. 2% of 360,000 active. Potency, µM (top dose mostly 46.1 µM), actives largely listed as cytotoxic
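Viability of IDH1-knockdown HT-1080 fibrosarcoma cells was assessed by CellTiter-Glo after 48 h at 37 °C with titrated compound; concentration-effect curves were classified by fit quality and response size.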
A number is an active result; – = inactive; ? = inconclusive; · = no result shown; [ ] = another dose, or the depositor's remark. Calls come from the whole dose curve; as a rule, active = well fitted curve in the direction sought with a large enough effect; inconclusive = small, poorly fitted or top-dose-only effect, or another doubt; inactive = no such curve, though single readings can be large; an effect the other way counts as inactive or inconclusive.

SMILES | HT1080-NT tox | MCF10A rereplic | SW480 rerep | KB-V1 cytotox | KB-3-1 tox | HT1080 IDH1KD tx
CC(C)(C)OC(=O)N[C@@H](Cc1c[nH]c2ccccc12)c1nnc(SCC(N)=O)o1 | – | – | – | – | – | –
CN=C1S/C(=C\c2ccc(N3CCOCC3)cc2C)C(=O)N1C | – | – | – | – | – | –
CCS(=O)(=O)c1nc(S(=O)(=O)c2ccc(C)cc2)c(N2CCN(CCO)CC2)s1 | – | – | – | – | – | –
CCOC(=O)COc1ccc(Br)cc1/C=C\c1[nH]c(=O)[nH]c(=O)c1[N+](=O)[O-] | – | 8.2µM | ? | – | – | –
CCOC(=O)c1c(-c2ccccc2)csc1NC(=O)c1ccc(S(=O)(=O)N2CCOCC2)cc1 | – | 12µM | ? | – | – | –
Cc1ccc(-c2[nH]ncc2/C=N/n2c(COc3ccccc3)nc3ccccc3c2=O)cc1 | ? | 18.4µM | ? | ? | ? | ?
CN(C)/C=C/C(=O)/C=C/c1ccc(Cl)cc1 | 11.6µM | ? | – | – | – | ?
COc1ccc(S(=O)(=O)N2CCCCC2)cc1NC(=O)Cc1sc(C)nc1-c1ccc(F)cc1 | – | – | – | ? | – | –
CN(Cc1ccc2c(c1)OCCO2)C(=O)CN1C(=O)NC2(CCCCC2)C1=O | – | – | – | – | – | –
CCOC(=O)C(NC(=O)CCl)(Nc1sc(C)c(CC)c1C#N)C(F)(F)F (centres undefined) | ? | ? | 16.4µM | ? | – | –
Fc1ccc(-[n+]2nc(Nc3ccccc3)sc2-c2c3ccccc3cc3ccccc23)cc1 | 21µM | – | –[9.22 µM] | ? | – | 23µM
C=CCn1c(SCC(=O)Nc2ccc(-c3nc4ccc(C)cc4s3)cc2)nnc1-c1ccccc1 | – | 4.1µM | 10µM | ? | – | ?
Cc1cc(N2CCN(C)CC2)nc2ccc(NC(=O)CCC(=O)N3CCN(c4ccc([N+](=O)[O-])cc4)CC3)cc12 | 20.6µM | 18.4µM | ? | – | – | 16.4µM
CCN1CCN(c2cccc(Nc3nn4c(=O)c5ccccc5nc4s3)c2)CC1 | · | · | · | – | – | ·
O=C(O)c1cc(S(=O)(=O)O)cc(Nc2c3ccccc3nc3ccccc23)c1O | – | – | 5.2µM | – | – | –
COc1cccc(/C=N/NC(=O)COc2cccc3cccnc23)c1O | – | ? | 13µM | – | ? | 18.4µM
COc1ccc(S(=O)(=O)N2CCN(Cc3ccc4c(c3)OCO4)CC2)cc1OC | · | · | · | – | – | ·
CCOCCCn1c(=N)c(C(=O)NCCN2CCOCC2)cc2c(=O)n3cccc(C)c3nc21 | – | 2.91µM | – | – | – | –
CN(C)/C=C/C(=O)c1cccc(Cl)c1 | – | 5.8µM | – | – | – | –
Cc1cc(N2CCOCC2)nc2ccc(NC(=O)CCC(=O)N3CCN(c4ccccc4)CC3)cc12 | – | – | – | – | – | –
COCCCN(Cc1ccco1)C(=O)c1cc2c(s1)-c1ccccc1OC2 | · | · | · | 10µM | ? | ·
COc1cc(/C=C/c2onc(C)c2[N+](=O)[O-])cc(OC)c1OC | – | – | – | – | – | –
CC(Cc1cccs1)NC(=S)Nc1ccc(Cl)c(Cl)c1 (centres undefined) | ? | ? | – | – | – | –
O=C(NCCN1CCOCC1)c1noc2c1CCc1ccccc1-2 | – | – | – | 11.6µM | – | –
CC(=O)Nc1cccc(-c2ccnc3c2CC(C)(C(=O)Nc2ccc(Cl)c(C(F)(F)F)c2)O3)c1 (centres undefined) | ? | · | · | ? | ? | 23µM
SMILES | HT1080-NT tox | MCF10A rereplic | SW480 rerep | KB-V1 cytotox | KB-3-1 tox | HT1080 IDH1KD tx
Cc1c(C)n(CCN(C)C)c2ccc(C(=O)OCCN(C)C)cc12 | ? | – | – | – | – | ?
O=C1[C@@H](Oc2ccccc2)[C@@H](c2ccncc2)N1c1ccncc1 | – | 0.18µM | – | – | – | –
CC(=O)Nc1ccccc1NS(=O)(=O)c1ccc(Cl)cc1 | – | – | ? | 13µM | ? | ?
Cc1ccc(S(=O)(=O)NCCc2nnc3ccc(SCC(=O)Nc4ccc(OC(F)(F)F)cc4)nn23)cc1 | · | · | · | – | – | ·
Cc1ccc(S(=O)(=O)N(CC(=O)NCCC2=CCCCC2)Cc2ccccc2)cc1 | ? | ? | ? | 18µM | ? | ?
CCCN(Cc1cc2cc(C)ccc2[nH]c1=O)C(=O)c1cccc([N+](=O)[O-])c1 | – | – | 2.3µM | ? | – | –
Cc1cnc2c(c1SCC(=O)NCc1ccccc1Cl)c(=O)n(C)c(=O)n2C | · | · | · | – | – | ·
CCOc1ccc(OCC)c(NS(=O)(=O)c2c(C)[nH]c(=O)[nH]c2=O)c1 | · | · | · | – | – | ·
Cc1cc2c(cc3c(SCc4ccc(Cl)cc4)nncn32)o1 | · | · | · | – | – | ·
CN(C)CCCN(C(=O)c1cc2cc([N+](=O)[O-])ccc2s1)c1nc2cc3c(cc2s1)OCCO3 | ? | ? | 10.3µM | 18.4µM | ? | ?
CCOc1ccccc1NC(=O)C1CCN(S(=O)(=O)Cc2ccccc2)CC1 | · | · | · | – | – | ·
CCN(Cc1ccccc1)S(=O)(=O)c1ccc(C(=O)N(CCCN(C)C)c2nc3cc(OC)ccc3s2)cc1 | ? | 16µM | ? | – | – | ?
COc1ccccc1CNC(=O)CN1C(=O)CSc2ccc(S(=O)(=O)N3CCCCC3)cc21 | · | · | · | – | – | ·
CC1CC(C)CN(C(=S)Nc2ccc(OC(F)F)cc2)C1 (centres undefined) | – | – | – | 21µM | – | –
CCc1cc(C(=O)/C=C/c2cc3c(cc2C)OCCO3)c(O)cc1O | ? | · | · | · | · | –
COc1cc(CNc2ccc(C(=O)O)cc2)cc(Br)c1OCC(=O)NC(C)(C)C | – | – | – | ? | – | –
COc1cc(OC)c(NC(=O)C(C)n2nc(-c3ccc(C)c(C)c3)ccc2=O)cc1Cl (centres undefined) | · | · | · | – | – | ·
C=CCn1c(NC(=O)c2ccc(Br)o2)c(S(=O)(=O)c2ccccc2)c2nc3ccccc3nc21 | – | 12µM | – | ? | – | –
COc1ccc(C2CC(c3cccs3)=NN2C(=O)CSc2nncn2C)cc1OC (centres undefined) | – | 4.6µM | – | ? | – | –
CCn1c(SCc2nc3ccccc3[nH]2)nnc1-c1ccc(OC)cc1 | – | – | – | 10µM | – | –
CN1CCN(c2ccc(Cl)cc2NC(=O)/C=C/c2ccc(F)cc2)CC1 | 23µM | ? | ? | – | – | 16µM
COc1ccc(S(=O)(=O)n2nc(C)c(S(=O)(=O)N3CCCCCC3)c2C)cc1OC | · | · | · | ? | – | ·
S=C1SCCCN1Cc1ccc(Cl)cc1 | – | · | · | – | – | –

Bioassay records from PubChem BioAssay.
